Measured values published in PubChem BioAssay (NCATS).
“And” between values parts separate entries of the source, which are not always exact repeats. Equal values may be shown once. Inconclusive results are not listed. The source made the active and inactive calls. The call rests on the fitted dose curve; in most records, active means well fitted inhibition curve with a large enough effect; inconclusive means small, poorly fitted or top-dose-only effect; inactive means flat fitted curve, though single readings scatter.

Legend:
[1] = test system: CRL-7250; assay: Cytotoxic Profiling of Annotated Libraries Using Quantitative High-Throughput Screening (AID 1296008); settings: Five cell lines viability, CellTiter-Glo ATP luminescence, 48-72 h; max response: stronger effect = lower value; further: potency means the concentration at half of the fitted maximal effect; on max response: on the % scale 0 is the no-effect control and ±100 the full control effect
In short: (§1)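 Cytotoxicity was measured as CellTiter-Glo ATP luminescence, read after 10 min at room temperature. Compound treatment of the cells lasted 48 or 72 hr at 37 degrees Celsius in a qHTS format.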

[2] = test system: HEK293; assay: as above; settings: Five cell lines viability, CellTiter-Glo ATP luminescence, 48-72 h; max response: stronger effect = lower value
In short: as §1

[3] = test system: HaCat; assay: as above; settings: Five cell lines viability, CellTiter-Glo ATP luminescence, 48-72 h; max response: stronger effect = lower value
In short: as §1

[4] = test system: KB-3-1; assay: as above; settings: Five cell lines viability, CellTiter-Glo ATP luminescence, 48-72 h; max response: stronger effect = lower value
In short: as §1

[5] = test system: HACAT; assay: qHTS assay to identify novel small-molecules to repurpose for Merkel cell carcinoma treatment (AID 1296009); settings: MCC and control cell lines, CellTiter-Glo viability, 72 h; series mostly up to 44.8 µM; further: potency means the concentration at half of the fitted maximal effect
In short: (§2)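 72 hr, 37 degree celsius; NPC 8-pt / MIPE 11-pt dose response; compound pinned in DMSO; CellTiter-Glo, 10 min RT, luminescence; normalized to no-cell and DMSO controls.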

[6] = test system: MCC-13; assay: as above; settings: MCC and control cell lines, CellTiter-Glo viability, 72 h; series mostly up to 46 µM
In short: as §2

[7] = test system: MCC-26; assay: as above; settings: MCC and control cell lines, CellTiter-Glo viability, 72 h; series mostly up to 46 µM
In short: as §2

[8] = test system: MKL-1; assay: as above; settings: MCC and control cell lines, CellTiter-Glo viability, 72 h; series mostly up to 46 µM
In short: as §2

[9] = test system: MKL-2; assay: as above; settings: MCC and control cell lines, CellTiter-Glo viability, 72 h; series mostly up to 46 µM
In short: as §2

[10] = test system: NIH3T3; assay: Cytotoxic Profiling of Annotated Libraries Using Quantitative High-Throughput Screening (AID 1296008); settings: Five cell lines viability, CellTiter-Glo ATP luminescence, 48-72 h; max response: stronger effect = lower value; further: potency means the concentration at half of the fitted maximal effect; on max response: on the % scale 0 is the no-effect control and ±100 the full control effect
In short: as §1

[11] = test system: PC15; assay: qHTS profiling for inhibitors of Plasmodium falciparum proliferation (AID 504749);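 further: 0% = DMSO vehicle and full inhibition = artemisinin control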; settings: P. falciparum in erythrocytes, SYBR Green DNA, 72 h; series mostly up to 28.7 µM
In short: (§3)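 Infected RBCs, 0.3% parasitemia/2.5% Hct final; cpd 72 h, 37 C, 5% CO2; lysis buffer with saponin/triton/SYBR Green I, o/n RT dark; FI 485/535; norm. to artemisinin (0.29 uM) and DMSO.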

[12] = test system: PC26; assay: as above; settings: P. falciparum in erythrocytes, SYBR Green DNA, 72 h; series mostly up to 28.7 µM
In short: as §3

[13] = test system: PC49; assay: as above; settings: P. falciparum in erythrocytes, SYBR Green DNA, 72 h; series mostly up to 28.7 µM
In short: as §3

[14] = test system: SC27B; assay: as above; settings: P. falciparum in erythrocytes, SYBR Green DNA, 72 h; series mostly up to 28.7 µM
In short: as §3

[15] = test system: TAB109; assay: as above; settings: P. falciparum in erythrocytes, SYBR Green DNA, 72 h; series mostly up to 28.7 µM
In short: as §3

[16] = test system: TAB113; assay: as above; settings: P. falciparum in erythrocytes, SYBR Green DNA, 72 h; series mostly up to 28.7 µM
In short: as §3

[17] = test system: TAB165; assay: as above; settings: P. falciparum in erythrocytes, SYBR Green DNA, 72 h; series mostly up to 28.7 µM
In short: as §3

[18] = test system: W2; assay: as above; settings: P. falciparum in erythrocytes, SYBR Green DNA, 72 h; series mostly up to 28.7 µM
In short: as §3
Further: nearly all actives have a fitted effect of over 60% in size.

O=C(O)Cn1nnc(-c2cc(N3CCC(Oc4cc(F)ccc4Br)CC3)no2)n1
active: Potency [2] 1.18 µM and 1.3 µM | Potency [4] 3.72 µM and 2.31 µM
inactive: max response [1] 1.84% and -2.26% | outcome [3] | Potency [5] | Potency [6] | Potency [7] | Potency [8] | Potency [9]

Nc1nccc(Oc2ccc(NC(=O)c3c[nH]cc(-c4ccc(F)cc4)c3=O)cc2F)c1Cl
active: Potency [1] 18.7 µM | Potency [2] 11.8 µM and 13 µM | Potency [4] 23.5 µM and 18.4 µM | Potency [10] 16.6 µM | Potency [8] 5.26 µM | Potency [9] 14.8 µM
inactive: max response [3] -25.3% | Potency [6]

COc1cc2c(cc1-c1c(C)noc1C)ncc1[nH]c(=O)n([C@H](C)c3ccccn3)c12
inactive: max response [3] -12.8%
active: Potency [1] 3.26 µM | Potency [2] 5.26 µM and 4.11 µM | Potency [4] 16.6 µM | Potency [10] 20.9 µM | Potency [7] 23.5 µM | Potency [8] 18.7 µM | Potency [9] 2.64 µM

CNC(=O)c1ccccc1Nc1nc(Nc2ccc(N3CCOCC3)cc2OC)ncc1Cl
active: Potency [1] 7.43 µM and 4.11 µM | Potency [2] 3.32 µM | Potency [3] 2.96 µM and 2.31 µM | Potency [4] 2.64 µM and 1.3 µM | Potency [10] 1.05 µM
inactive: Potency [9]

CC(C)c1cc(C(=O)N2Cc3ccc(CN4CCN(C)CC4)cc3C2)c(O)cc1O
active: Potency [1] 0.935 µM | Potency [2] 105 nM and 58 nM | Potency [3] 264 nM and 206 nM | Potency [4] 0.0731 µM | Potency [10] 418 nM and 291 nM | Potency [6] 469 nM
inactive: Potency [9]

CCn1cc(-c2ccnc3[nH]c(-c4cccc(CN(C)C)c4)cc23)c(-c2ccc(NC(=O)N(C)C)cc2)n1
active: Potency [1] 14.8 µM | Potency [2] 11.8 µM | Potency [3] 0.0893 µM | Potency [4] 1.87 µM and 63.2 nM | Potency [10] 3.72 µM and 632 nM | Potency [8] 0.0372 µM | Potency [9] 8.33 µM

OCCCNc1cc(-c2ccnc(Nc3cccc(Cl)c3)n2)ccn1
active: Potency [1] 46.9 nM and 146 nM | Potency [2] 209 nM and 231 nM | Potency [3] 105 nM and 820 nM | Potency [4] 118 nM and 206 nM | Potency [10] 166 nM and 580 nM | Potency [9] 0.296 µM

CNC(=O)c1nn(C)c2c1C(C)(C)Cc1cnc(Nc3ccc(N4CCN(C)CC4)cc3)nc1-2
active: Potency [1] 46.9 nM and 580 nM | Potency [2] 1.16 µM | Potency [3] 1.66 µM and 2.06 µM | Potency [4] 3.32 µM and 2.31 µM | Potency [10] 1.3 µM | Potency [6] 5900 nM | Potency [8] 4.69 µM | Potency [9] 5.26 µM

O=C(NCCCNc1nc(Nc2cccc(NC(=O)N3CCCC3)c2)ncc1I)c1cccs1
inactive: Potency [9]
active: Potency [1] 5.9 µM | Potency [2] 20.9 µM | Potency [3] 18.7 µM | Potency [4] 13.2 µM | Potency [10] 2.09 µM | Potency [6] 9350 nM

Cc1nc2ccc(CN(C)c3ccc(C(=O)N[C@@H](CCC(=O)O)C(=O)O)s3)cc2c(=O)[nH]1
active: Potency [2] 0.0473 µM | Potency [3] 0.0332 µM | Potency [10] 0.119 µM
inactive: max response [1] -19.7% | max response [4] 1.14% | Potency [9]

CN[C@H]1CCc2cc(OC)c(OC)c(OC)c2-c2ccc(OC)c(=O)cc21
active: Potency [1] 0.0148 µM | Potency [2] 0.0015 µM | Potency [4] 3.7 nM and 46.1 nM | Potency [6] 20.9 nM
inactive: max response [3] -10.1%

COc1cccc(-c2ccc(NC(=O)C3=C(C(=O)O)CCC3)c(F)c2)c1
inactive: max response [1] -3.86% and -6.53% | outcome [3] | max response [4] -19.3% | Potency [5] | Potency [6]
active: Potency [2] 7.43 µM and 6.51 µM

Cc1cc(Nc2nc(N[C@@H](C)c3ccc(F)cc3)c(C#N)cc2F)n[nH]1
active: Potency [1] 16.6 µM and 7.31 µM | Potency [2] 2.64 µM and 1.3 µM | Potency [3] 2.59 µM | Potency [4] 1.05 µM and 731 nM | Potency [10] 3.72 µM and 4.11 µM | Potency [7] 7.43 µM

COc1cccc2nc(-c3cccs3)nc(NN3C(=O)C=C(C)C3=O)c12
active: Potency [1] 2.09 µM and 6.51 µM | Potency [2] 418 nM and 517 nM | Potency [3] 23.5 µM | Potency [4] 5.9 µM and 10.3 µM | Potency [10] 1.48 µM and 820 nM | Potency [6] 2640 nM | Potency [9] 0.935 µM

CC[C@@H]1C(=O)N(C)c2cnc(Nc3ccc(C(=O)NC4CCC(N5CCN(CC6CC6)CC5)CC4)cc3OC)nc2N1C(C)C (stereo partly drawn)
active: Potency [1] 332 nM and 14.6 µM | Potency [2] 26.4 nM and 20.6 nM and 13 nM | Potency [3] 0.059 µM | Potency [4] 11.8 nM and 4.6 nM | Potency [10] 2.64 µM and 1.46 µM and 1.3 µM | Potency [6] 469 nM | Potency [8] 0.0743 µM | Potency [9] 4.18 µM

COc1cc(Nc2ncc(F)c(Nc3ccc4c(n3)N(COP(=O)(O)O)C(=O)C(C)(C)O4)n2)cc(OC)c1OC
inactive: Potency [6] | Potency [8] | Potency [9]
active: Potency [1] 1.48 µM and 3.66 µM | Potency [2] 3.72 µM and 7.31 µM | Potency [3] 4.69 µM and 4.61 µM | Potency [4] 4.11 µM | Potency [10] 2.06 µM

O=C(Nc1cn[nH]c1-c1nc2ccc(CN3CCOCC3)cc2[nH]1)NC1CC1
active: Potency [1] 1.3 µM | Potency [2] 10.5 µM and 3.66 µM | Potency [3] 2.64 µM and 231 nM | Potency [4] 5.9 µM and 4.11 µM | Potency [10] 1.48 µM and 1.84 µM | Potency [6] 935 nM | Potency [7] 1.87 µM | Potency [9] 26.4 µM

C1=CCOCc2cc(ccc2OCCN2CCCC2)Nc2nccc(n2)-c2cccc(c2)OCC1
active: Potency [1] 8.33 µM | Potency [2] 3.32 µM | Potency [3] 4.69 µM | Potency [4] 2.96 µM | Potency [10] 7.43 µM | Potency [7] 9.35 µM | Potency [9] 11.8 µM

CC=CC1=C(C(=O)O)N2C(=O)[C@H](NC(=O)[C@H](N)c3ccc(O)cc3)[C@@H]2SC1
inactive: Potency [11] | Potency [12] | Potency [13] | Potency [14] | Potency [15] | Potency [16] | Potency [17] | Potency [18] | max response [1] 1.71% | max response [2] -2.68% | max response [3] -17% | max response [4] 1.31% | max response [10] 1.07% | Potency [6] | Potency [8] | Potency [9]

CCn1nnc2c(N3CCOCC3)nc(-c3ccc(NC(=O)Nc4ccc(C(=O)N5CCN(C)CC5)cc4)cc3)nc21
inactive: Potency [6]
active: Potency [1] 0.0651 µM | Potency [2] 0.206 µM | Potency [3] 662 nM and 1.16 µM | Potency [4] 11.8 nM and 146 nM | Potency [10] 0.517 µM | Potency [9] 0.0105 µM

CC1(C)CC(=O)c2c(C(F)(F)F)nn(-c3ccc(C(N)=O)c(NC4CCC(OC(=O)CN)CC4)c3)c2C1 (stereo not drawn)
active: Potency [1] 469 nM and 231 nM | Potency [2] 118 nM and 58 nM | Potency [3] 2.35 µM and 517 nM | Potency [4] 0.105 µM | Potency [10] 418 nM and 366 nM
inactive: Potency [9]

CC(C)c1cnn2c(NCc3ccccc3)cc(N[C@@H](CO)[C@H](O)CO)nc12
active: Potency [1] 0.296 µM | Potency [2] 332 nM and 1.03 µM | Potency [3] 469 nM and 4.11 µM | Potency [4] 0.731 µM | Potency [10] 935 nM and 3.66 µM | Potency [6] 1660 nM | Potency [9] 1.05 µM
